Epigenetic mod: epigenetic GFP locus derepression in mouse cells. Potency, µM (titrated, usually from 46.1 µM), for the others: top-dose GFP derepression (activation). AID 597. 0.09% of 68,000 active. mouse C127i GFP locus derepression, cytometry, 30 h; also: % of control where 0% means no effect
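Locus derepression in mouse mammary C127i cells whose integrated CMV-GFP reporter is normally silent; GFP expression after 30 h compound treatment was quantified by counting fluorescent cells.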
HBB splice mod: modulators of hemoglobin beta chain splicing; HBB splicing reporter cell assay, activation; EGFP reporter with mutant IVS2-654 intron; response scale: normalised to 500 nM splice-correcting PNA; Potency, µM (titrated, usually from 46.1 µM), for inactives: at the top dose activation, actives largely listed as activators; 0.06% of 65,000 active; AID 925; also: potency is read from the fitted curve at half-maximal effect; 0% is about no effect
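HeLa cells stably expressing EGFP interrupted by mutant beta-globin intron 2 (IVS2-654), 500/well in 2% FCS. Treated with compound for 2 days at 37C. Splicing correction scored as total well GFP intensity (488 nm excitation, 500-520 nm emission); 500 nM antisense PNA served as control.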
Ub-GFP proteasome: ubiquitin-GFP accumulation via proteasome inhibition | Ubiquitin-GFP reporter cells, proteasome inhibition, GFP fluorescence; response scale: untreated = 0%, 10 µM MG-132 = 100% | Potency, µM (highest dose often 45.9 µM), inactives show at the highest dose activation (GFP accumulation), hits mostly activators | 67,000 tested, under 10 active | AID 526; active = well fitted activation curve with a large enough effect, not every such curve was filed as active; inconclusive = small, poorly fitted or top-dose-only effect, or another doubt; inactive = no such curve, though single readings can be large or run the other way; also: potency is read from the fitted curve at half-maximal effect
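U2OS cells stably expressing ubiquitin(G76V)-GFP, seeded overnight in 0.5% FBS medium, were exposed to compounds (qHTS, 46 uM to 2.9 nM) for 4 hr at 37 °C. GFP-positive cells were counted by laser cytometry (488 ex/515 em), normalized between basal and 10 uM MG-132.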
ALOX15 inhib: 15-hLO (ALOX15) enzyme inhibition; P16050; purified 15hLO-1, xylenol orange hydroperoxide absorbance; Potency, µM (top dose mostly 57.1 µM), without a hit: at the highest dose activity change, negative = inhibition, most hits filed as inhibitors; 1.4% of 74,000 active; AID 887; also: potency is read from the fitted curve at half-maximal effect; % is scaled to controls: 0 for no effect and ±100 for the full control effect; nearly all actives have a fitted effect of over 55% in size
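Purified human 15hLO-1 (40 nM final) in 25 mM Hepes pH 7.5, 0.01% Triton X-100 was preincubated with compound 15 min at room temperature, then reacted 6 min with 50 uM arachidonic acid; hydroperoxide detected by Fe-XO, 573/405 nm absorbance ratio.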
Tau filament bind: binders of human tau filaments. P10636. 2% of 71,000 active. Potency, µM (top dose mostly 57.1 µM), inactives show at the highest dose activity change, negative = inhibition. recombinant tau filaments, thioflavin S fluorescence, 15 h; filaments grown with octadecylsulfate alongside compound;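 also: potency is read from the fitted curve at half-maximal effect; % is scaled to controls: 0 for no effect and ±100 for the full control effect; actives lower thioflavin S fluorescence by blocking filaments or displacing dye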
Target sequence (P10636 whole entry, looked up): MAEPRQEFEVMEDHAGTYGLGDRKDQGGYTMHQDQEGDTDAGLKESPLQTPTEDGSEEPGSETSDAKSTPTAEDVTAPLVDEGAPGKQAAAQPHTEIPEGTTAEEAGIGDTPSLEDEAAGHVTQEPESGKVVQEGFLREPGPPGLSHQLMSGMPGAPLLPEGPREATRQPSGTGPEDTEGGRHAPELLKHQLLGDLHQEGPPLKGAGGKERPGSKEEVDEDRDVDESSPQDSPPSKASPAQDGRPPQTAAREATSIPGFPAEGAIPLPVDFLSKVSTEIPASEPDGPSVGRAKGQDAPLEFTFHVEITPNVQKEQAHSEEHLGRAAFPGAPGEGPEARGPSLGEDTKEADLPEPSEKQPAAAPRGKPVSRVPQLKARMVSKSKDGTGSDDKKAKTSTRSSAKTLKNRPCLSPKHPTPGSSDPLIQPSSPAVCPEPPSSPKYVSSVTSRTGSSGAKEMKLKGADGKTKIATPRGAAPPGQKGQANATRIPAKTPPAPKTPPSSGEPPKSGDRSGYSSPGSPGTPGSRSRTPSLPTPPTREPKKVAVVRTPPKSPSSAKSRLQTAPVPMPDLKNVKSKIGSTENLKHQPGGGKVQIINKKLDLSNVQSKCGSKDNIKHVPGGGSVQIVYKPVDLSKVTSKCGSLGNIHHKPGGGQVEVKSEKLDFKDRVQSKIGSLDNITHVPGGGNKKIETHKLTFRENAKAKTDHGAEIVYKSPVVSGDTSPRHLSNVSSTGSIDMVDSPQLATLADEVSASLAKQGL
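Quantitative HTS: thioflavine S signal from ODS-induced tau filaments, excited at 450 nm, emission 510 nm. Conditions: 1 uM tau, 30 uM ODS, 15 h at 37 C, pH 7.4.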
ALOX15B inhib: 15-hLO-2 (ALOX15B) enzyme inhibition | 0.56% of 110,000 active | Potency, µM (titrated, usually from 57.1 µM), without a hit: at the highest dose activity change, negative = inhibition, actives largely listed as inhibitors | purified 15hLO-2, xylenol orange hydroperoxide absorbance | O15296; also: potency is read from the fitted curve at half-maximal effect; % is scaled to controls: 0 for no effect and ±100 for the full control effect; nearly all actives have a fitted effect of over 60% in size
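Enzyme 50 nM, AA 45 uM, 25 mM Hepes pH 7.5 + 0.01% Triton X-100; cpd preinc 15 min RT, rxn 90 min RT; stop/detect with 200 uM XO + 300 uM Fe(II) in 50 mM H2SO4, 30 min; A573/A405.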
* = called active by the depositor; u = inconclusive; x = no result given; ! = a repeat was not active; [ ] = another dose, or the depositor's remark. This is a sample that favours compounds with a hit; in the whole collection about 2.3% have one here. Unless noted, calls follow the shape of the dose curve; as a rule, active = well fitted curve in the direction sought with a large enough effect; inconclusive = small, poorly fitted or top-dose-only effect, or another doubt; inactive = no such curve, though single readings can be large; an effect the other way counts as inactive or inconclusive.

SMILES | Epigenetic mod | HBB splice mod | Ub-GFP proteasome | ALOX15 inhib | Tau filament bind | ALOX15B inhib
COc1ccccc1NC(=S)NC(=O)CCCOc1ccc(Cl)cc1Cl | x | x | x | x | x | 20µM*
COc1cc2[nH]c(=S)n(C3CCCC3)c(=O)c2cc1OC | 2% | -3%[57.5 µM] | -6% | 16µM* | 40% | -16%
COc1cc(CNc2cc(C)ccc2C)cc(OC)c1OC | x | x | x | 3% | x | 1%
CCCCCCCCCCCCCCCCCC(=O)O | x | 1% | x | u | 58% | -5%
CC(=O)c1cccc(NC(=O)Nc2ccc3c(c2)N(C)C(=O)CS3)c1 | 0% | -1% | 7% | u | 16µM* | 2%[2.29 µM]
Cc1ccc(C)c(NC(=S)c2ccccn2)c1 | x | x | x | x | x | -22%
CNC(=O)[C@@H]1O[C@@H](n2cnc3c(NCc4ccc(N)cc4)ncnc32)[C@@H](O)[C@H]1O | 0% | 2% | 3% | 6% | -5% | -4%
CN(C)c1ccc(NC(=O)CCCc2ccccc2)cc1 | -3% | 0% | 1% | 10µM* | 20µM* | -13%
O=c1c(-c2ccc(Cl)cc2)nc2cnc(N3CCNCC3)nc2n1Cc1cccs1 | 0%[9.22 µM] | -1% | 4% | u | 3.2µM* | 28%
O=C(c1cnccn1)N1CCC2(CC1)CCN(c1cccc(-c3ccccc3)c1)CC2 | 2%[9.22 µM] | -3% | 5% | 1% | -20% | 8%
CC(C)n1cc(/C=C2/SC(=O)N(CC(=O)N3CCCC3)C2=O)c2ccccc21 | x | x | x | x | x | 0%
CC(C)(C)c1nn(-c2ccccc2)c2[nH]c(=O)c(CNc3ccc4c(c3)OCCO4)cc12 | x | x | x | x | x | -6%
COc1ccc(OC)c(N)c1 | 0% | -2% | 4% | -6% | 13µM* | -26%
CCn1c(C)nc2cc(S(=O)(=O)N3CCCCC3)ccc21 | 6% | 10% | 4% | 15% | -2% | 4%
COCC(C)OC(=O)C(C#N)c1nc2ccccc2nc1N1CCN(Cc2ccccc2)CC1 (centres undefined) | 0% | 5% | 11% | 12% | 3.2µM* | 15%
CCc1nnc(NC(=O)c2ccc(NS(=O)(=O)c3ccccc3)cc2)s1 | 0% | 10% | -1% | -9% | -1% | x
Cc1c(N2C(=O)c3ccc4c5c(ccc(c35)C2=O)CC4)c(=O)n(-c2ccccc2)n1C | -3% | 3% | -4% | 25µM* | 16µM* | u
CCOC(=O)C1=C(N)OC2=C(C(=O)CC(C)(C)C2)C1c1ccco1 (centres undefined) | 0% | -2% | -3% | 9% | 14% | 0%
NC(=O)NCCC1=CCCCC1 | x | x | x | x | x | 0%
CCOc1ccc(C(=O)Nc2ccc(N3CCCC3)cc2)cc1 | 2% | 1%[57.5 µM] | -1% | u | 10µM* | -7%
Cc1ccc(NC2CC(=O)N(c3ccc(N4CCCCC4)cc3)C2=O)cc1 (centres undefined) | -3% | -1% | -2% | -5% | 6% | -30%
O=C(O)CCCc1ccc2ccc3ccccc3c2c1 | 0%[9.22 µM] | 2%[9.22 µM] | -2%[9.17 µM] | 0%[11.4 µM] | -6%[11.4 µM] | -12%[11.4 µM]
O=c1c2ccccc2sc2nc(C3CCCCC3)n(Cc3ccco3)c(=O)c12 | 0% | 2%[0.369 µM] | -7% | -21% | 10µM* | u
CCc1cccc(NC(=O)Nc2cccs2)c1 | 0% | -2% | -3% | 13µM* | u | -25%
CCCc1ccc(Oc2cn[nH]c2-c2ccc(O)cc2O)cc1 | 0% | -1%[0.0738 µM] | 1%[9.17 µM] | 3.2µM* | 0.79µM* | 5%
CNNCc1ccc(C(=O)NC(C)C)cc1 | 2%[20.6 µM] | -2%[20.6 µM] | -6%[20.5 µM] | 7.9µM* | -10%[25.6 µM] | 4%[25.6 µM]

Assay outcomes as filed in PubChem.
